FadD28 FP inh – inhibitors of Mycobacterium tuberculosis FadD28 bisubstrate binding; AID 588549; FadD28 bisubstrate probe binding, fluorescence polarization; inhibition, % at 12.5 µM; actives 0.22% (n = 360,000); in the data active = inhibition above about 8.5%, passing the limit was not always enough
Rv3671c protease – Rv3671c (M. tuberculosis) protease inhibition | P9WHR9 | inhibition, % at 5.96 µM | actives 0.048% (n = 320,000); in the data active = inhibition above about 38%;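 also: extracellular domain of Rv3671c used as enzyme; 0% = enzyme with DMSO and 100% = no enzyme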
Target sequence (P9WHR9 whole entry, looked up, the tested form may be a part): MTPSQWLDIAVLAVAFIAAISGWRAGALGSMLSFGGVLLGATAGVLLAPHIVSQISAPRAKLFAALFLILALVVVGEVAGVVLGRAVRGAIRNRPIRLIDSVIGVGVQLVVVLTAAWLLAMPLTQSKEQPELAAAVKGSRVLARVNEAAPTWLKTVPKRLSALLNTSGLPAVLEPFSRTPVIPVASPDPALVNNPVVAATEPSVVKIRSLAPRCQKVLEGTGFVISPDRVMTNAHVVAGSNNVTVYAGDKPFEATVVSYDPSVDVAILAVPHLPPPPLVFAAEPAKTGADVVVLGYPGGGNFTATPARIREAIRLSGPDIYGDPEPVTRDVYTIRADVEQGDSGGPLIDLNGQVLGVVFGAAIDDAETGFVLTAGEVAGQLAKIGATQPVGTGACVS
GDH-TPI counter-1 – counter-screen for M. tuberculosis FBA inhibitors: GDH-TPI coupled enzymes. GDH-TPI coupled enzyme counterscreen, NADH absorbance. inhibition, % at 4.8 µM. actives 1.2% (n = 360,000). AID 588335; in the data active = inhibition above about 30%;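 also: 0% = DMSO wells and 100% = wells lacking the enzyme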
Mtb FBA inh – inhibits M. tuberculosis FBA enzyme; P9WQA3; actives 2.3% (n = 360,000); purified M. tuberculosis FBA, fluorescence read-out; inhibition, % at 1 µM; AID 588726;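 also: 0% = vehicle and 100% = reference inhibitor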
BioA inh – inhibitors of Mycobacterium tuberculosis BioA enzyme. inhibition, % at 9.99 µM. actives 0.096% (n = 360,000). purified M. tuberculosis BioA enzyme, plate reader. AID 602481; in the data active = inhibition above about 40%
Mtb FBA confirm – Mtb FBA inhibition, confirmed; shares compounds with Mtb FBA inh; purified M. tuberculosis FBA, fluorescence read-out; inhibition, % at 1 µM; actives 78% (n = 5,600); AID 651616;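 also: 0% = vehicle wells and 100% = reference inhibitor wells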
GDH-TPI counter-2 – counter-screen for M. tuberculosis FBA inhibitors: GDH-TPI coupled enzyme inhibition | GDH-TPI coupled enzyme counterscreen, fluorescence | shares compounds with Mtb FBA inh | AID 652141 | actives 81% (n = 5,600) | inhibition, % at 1 µM; in the data active = inhibition above about 10%
Active calls of the source: *; · = no result shown; + = active, no number. Only some compounds are listed: those with a hit (about 3% of all), similar ones and a draw of the others. Rule as the data show it, unless noted: active = inhibition above about 27%; inactive = the rest.

SMILES	FadD28 FP inh	Rv3671c protease	GDH-TPI counter-1	Mtb FBA inh	BioA inh	Mtb FBA confirm	GDH-TPI counter-2
COc1cccc(-c2cn(CC[C@@H]3CC[C@@H](NS(=O)(=O)Cc4ccccc4)[C@@H](CO)O3)nn2)c1	·	·	·	·	6	·	·
COC(CNC(=O)CCc1c(C)nc2c(c(C)nn2-c2ccc(C)cc2)c1C)OC	-2	·	19	40*	1	-12	-12
COC(=O)c1ccc(-c2ccc(/C=N/NC(=O)CC3(C)OCCCO3)o2)cc1	-4	3	23	34*	0	+	177*
CO[C@H]1CN(C)C(=O)c2cc(NC(=O)c3ccccc3)ccc2OC[C@H](C)N(C(=O)CN(C)C)C[C@H]1C	·	·	·	·	0	·	·
C/C(=N\Nc1ccc(S(=O)(=O)N2CCCCC2)cn1)c1cccc(Br)c1	0	-16	10	3	-5	·	·
CCOC(=O)CC1C(=O)NCCN1C(=O)c1cc2c(=O)n3ccccc3nc2s1 (stereo unspecified)	·	0	·	·	·	·	·
COC(=O)C1=C(c2cccc(OCc3ccccc3)c2)C[C@@H]2CC[C@H]1N2C(=O)NCCOc1ccccc1Cl	1	-10	7	0	-1	·	·
O=C(C[C@H]1CC[C@@H](NC(=O)CN2CCOCC2)[C@@H](CO)O1)NCCc1ccncc1	·	·	·	·	-2	·	·
N#Cc1cc2c([nH]c1=O)CCCC2	-3	2	5	68*	-3	97*	91*
CCC(=O)Nc1ccc2c(c1)C(=O)N(C)C2=O	0	10	16	27*	0	15	6
CN1CCN(NC(=O)c2cc(-c3ccc(Cl)s3)nc3ccccc23)CC1	-1	5	13	73*	1	65*	42*
O=C(C[C@@H]1CC[C@H]2[C@@H](COC[C@H](O)CN2S(=O)(=O)c2ccc(Oc3ccccc3)cc2)O1)Nc1ccccc1	·	·	·	·	3	·	·
CC(C)NC(=O)N1C[C@@H]2[C@H](c3ccccc31)[C@@H](CO)N2Cc1ccccn1	·	·	·	·	-3	·	·
CCCCN(CC)CCNC(=O)c1cc2c(=O)[nH]c3ccc(C)cc3c2s1	-4	-6	14	36*	-2	59*	46*
Fc1ccc(-n2c(-c3ccco3)n[nH]c2=S)cc1	-2	·	-11	1	-1	·	·
CC(C)Cc1nc(N2CCN(C(=O)C(C)C)CC2)c(C#N)c2c1CCC2	-1	-2	7	33*	3	59*	41*
Cc1ccc(F)cc1NCC(=O)Nc1ccc(Cl)cc1F	-3	5	-4	5	1	·	·
CC(=O)c1cc(F)c(N2CCN(C(=O)COc3ccccc3F)CC2)cc1C	1	4	7	38*	8	9	6
CCc1cc2c(=O)c(-c3cscn3)coc2c(CN(C)C)c1O	5	6	20	41*	0	161*	125*
O=C(O)C1CCN(C(=O)CSc2nnc(-c3ccccc3)o2)CC1	-1	-1	7	28*	-1	71*	53*
CCOC(=O)CNS(=O)(=O)c1ccc2c3c(cccc13)C(=O)N2CC	-1	1	9	59*	0	46*	41*
Cc1cccc(C(=O)N/N=C/c2ccc[nH]2)c1	0	3	21	1	·	·	·
COc1cccc(OC)c1-c1nnc(-c2cn(C)c3ccccc23)o1	-1	8	-4	80*	-2	+	178*
Cc1ccn2cc(CCNC(=O)Cc3cccs3)nc2c1	-1	7	1	22	0	·	·
COc1ccc(O)c(C(=O)CC(=O)c2ccccc2C)c1	0	5	10	22	2	·	·
SMILES	FadD28 FP inh	Rv3671c protease	GDH-TPI counter-1	Mtb FBA inh	BioA inh	Mtb FBA confirm	GDH-TPI counter-2
C[C@@H]1CN([C@@H](C)CO)C(=O)c2cc(NC(=O)c3ccncc3)ccc2O[C@@H]1CN(C)C	·	·	·	·	2	·	·
O=C(NNC(=O)c1ccc2ccccc2c1)c1cccc(Br)c1	-3	·	-6	-1	-1	·	·
CNC(=O)c1cc2cc(OC)ccc2oc1=O	-1	0	-1	59*	2	14	-4
O=c1[nH]c(=S)[nH]c2nc(-c3cccs3)cc(C(F)(F)F)c12	-1	-1	17	32*	0	94*	76*
CC(C)NC(=O)Nc1ccc2c(c1)CC(=O)N([C@H](C)CO)C[C@H](C)[C@H](CN(C)Cc1ccc(Cl)c(Cl)c1)O2	·	·	·	·	-2	·	·
COc1ccc2oc(=O)c(C(=O)NCC3CCCO3)cc2c1 (stereo unspecified)	-3	0	15	64*	1	79*	59*
Cc1ccc2nc(C(C)(C)C)c(Cc3cccc(F)c3)n2c1	-9	·	·	36*	6	200*	172*
COc1ccc(-c2cc3c(=O)n(CC(=O)NCCN4CCCC4)nc(C)n3n2)cc1	-4	0	-8	32*	-1	63*	54*
CC(C)n1c(=O)c2ccccc2n1Cc1cn(-c2ccc(Cl)cc2)nn1	-4	·	·	56*	1	35*	30*
O=C(O)C[C@@H]1C=C[C@H](NC(=O)c2ccncc2)[C@@H](CO)O1	·	·	·	·	5	·	·
COc1ccc(C2Nc3ccccc3C(=O)N2Cc2ccccc2)cc1 (stereo unspecified)	-1	3	4	39*	3	167*	135*
COc1ccc(CN(C)C[C@H]2Oc3ccc(NC(=O)Cc4cn(C)c5ccccc45)cc3C(=O)N([C@H](C)CO)C[C@H]2C)cc1	·	·	·	·	-1	·	·
CCN(CC)CCNC(=O)CCc1c(C)nc2c(c(C)nn2-c2ccc(C)c(C)c2)c1C	-7	·	1	36*	0	197*	196*
COc1ccc(-c2csc(-c3ccc(C(=O)O)cc3)n2)cc1	-2	-4	22	49*	·	58*	43*
O=C(CSc1nc(-c2ccco2)cc(C(F)(F)F)n1)NCCCN1CCOCC1	1	-5	15	2	·	·	·
CC(OC(=O)c1cccnc1Cl)C(=O)Nc1ccc2c(c1)OCCO2 (stereo unspecified)	-1	0	-1	35*	·	161*	130*
CCCC#Cc1cnc2c(c1)C(=O)N([C@H](C)CO)C[C@@H](C)[C@H](CN(C)CCC)O2	·	·	·	·	3	·	·
O=C(/C(=C/c1ccc(Cl)cc1)c1nc2ccccc2[nH]1)c1ccccc1	-6	-14	17	-1	4	·	·
C[C@H]1CN([C@@H](C)CO)C(=O)Cc2cc(NC(=O)c3ccncc3)ccc2O[C@H]1CN(C)S(=O)(=O)c1ccccc1	·	·	·	·	-5	·	·
CN(C(=O)c1cccs1)c1ccccc1C(=O)O	1	-1	8	27*	0	4	3
Cc1cc(=O)oc2cc(OCC(=O)N3CCC(C(N)=O)CC3)ccc12	-1	-11	20	27*	1	+	+

Assay outcomes as filed in PubChem.
